Experimental findings from PubChem BioAssay (NCATS) are described below.

Assay [1] addresses Rap guanine nucleotide exchange factor 3 (Homo sapiens) (UniProt O95398). Put plainly: Confirmatory qHTS for antagonist of cAMP-regulated guanine nucleotide exchange factor 3 (EPAC1) (AID 1645880). Further: nearly all actives have a fitted effect of over 55% in size. Further: potency means the concentration at half of the fitted maximal effect.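 On activity, negative = inhibition: plate controls were DMSO only for no effect and full effect of the ATA control for full effect.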 Particulars: EPAC1 Rap1B-BODIPY-GDP exchange, fluorescence; activity, negative = inhibition: at 115 µM (top of the series). The method, boiled down:
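Released BODIPY-GDP fluoresces less than Rap1-bound BODIPY-GDP; the signal is followed at 480/540 nm at 5-min intervals over 30 min, after 5 min at room temperature. Reactions contain 100 nM EPAC1, 250 nM RAP1B-BODIPY-GDP and 50 uM GDP; results are normalized to ATA and DMSO.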
(In general: Quantitative high-throughput screening tests each substance at several concentrations.)

Assay [2] shares this target. Kind of assay: Confirmatory qHTS for agonist of cAMP-regulated guanine nucleotide exchange factor 3 (EPAC1) (AID 1645881).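 Further: EPAC1 catalysed release of BODIPY-GDP from Rap1B seen as fluorescence loss; 100% = effect of cAMP agonist control; nearly all actives have a fitted effect of over 75% in size.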
The target in assay [3] is Rap guanine nucleotide exchange factor 4 (Homo sapiens) (UniProt Q8WZA2). Kind of assay: Confirmatory qHTS for agonist of cAMP-regulated guanine nucleotide exchange factor 4 (EPAC2) (AID 1645884).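 Further: nucleotide exchange releases bodipy-GDP from Rap1 and this lowers its fluorescence; on the % scale 0 is the no-effect control and ±100 the full control effect; nearly all actives have a fitted effect of over 65% in size.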
Rap guanine nucleotide exchange factor 4 (Homo sapiens), sequence (Q8WZA2 whole entry, looked up): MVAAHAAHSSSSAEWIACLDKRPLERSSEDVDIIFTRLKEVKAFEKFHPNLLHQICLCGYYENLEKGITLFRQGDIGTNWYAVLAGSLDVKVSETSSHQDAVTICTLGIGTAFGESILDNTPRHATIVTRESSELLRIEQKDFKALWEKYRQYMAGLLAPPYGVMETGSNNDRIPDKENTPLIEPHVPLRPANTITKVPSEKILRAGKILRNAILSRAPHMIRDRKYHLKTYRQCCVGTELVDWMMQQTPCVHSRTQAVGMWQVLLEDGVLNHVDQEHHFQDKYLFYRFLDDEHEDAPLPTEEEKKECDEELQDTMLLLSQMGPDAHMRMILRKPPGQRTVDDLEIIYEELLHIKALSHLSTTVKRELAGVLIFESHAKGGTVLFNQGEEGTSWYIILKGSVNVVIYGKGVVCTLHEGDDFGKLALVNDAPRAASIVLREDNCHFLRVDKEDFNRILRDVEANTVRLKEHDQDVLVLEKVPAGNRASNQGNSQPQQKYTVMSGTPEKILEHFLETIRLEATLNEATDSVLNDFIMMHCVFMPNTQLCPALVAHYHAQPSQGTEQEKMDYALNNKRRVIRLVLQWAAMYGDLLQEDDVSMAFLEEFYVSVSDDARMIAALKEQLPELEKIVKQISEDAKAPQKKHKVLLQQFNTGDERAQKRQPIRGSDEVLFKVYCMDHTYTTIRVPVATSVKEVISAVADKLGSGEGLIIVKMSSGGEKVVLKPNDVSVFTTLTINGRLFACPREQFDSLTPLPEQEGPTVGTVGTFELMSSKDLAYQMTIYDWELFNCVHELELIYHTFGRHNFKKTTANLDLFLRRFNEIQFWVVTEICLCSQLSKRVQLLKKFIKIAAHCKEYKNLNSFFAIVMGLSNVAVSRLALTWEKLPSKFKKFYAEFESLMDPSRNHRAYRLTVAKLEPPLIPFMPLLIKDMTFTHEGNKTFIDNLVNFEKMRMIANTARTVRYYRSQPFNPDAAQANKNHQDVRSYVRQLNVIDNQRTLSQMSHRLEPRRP
Assay [4] shares this target. Kind of assay: Confirmatory qHTS for antagonist of cAMP-regulated guanine nucleotide exchange factor 4 (EPAC2) (AID 1645885). Further: nearly all actives have a fitted effect of over 25% in size. Further: potency means the concentration at half of the fitted maximal effect. On activity change, negative = inhibition: on the % scale 0 is the no-effect control and ±100 the full control effect.
Assay [5] deals with Rap guanine nucleotide exchange factor 3 (Homo sapiens) (UniProt O95398). Kind of assay: Counterscreen qHTS for antagonist of cAMP-regulated guanine nucleotide exchange factor 3 (EPAC1) (AID 1645888). Further: % of control where 0% means no effect. The method, boiled down: (§1)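 Measured: fluorescence of BODIPY-GDP bound to Rap1B, which falls as exchange proceeds. Conditions include 50 uM competing GDP, 5 and 30 min reads, and a later cAMP challenge for antagonist detection.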
Rap guanine nucleotide exchange factor 3 (Homo sapiens), sequence (O95398 whole entry, looked up): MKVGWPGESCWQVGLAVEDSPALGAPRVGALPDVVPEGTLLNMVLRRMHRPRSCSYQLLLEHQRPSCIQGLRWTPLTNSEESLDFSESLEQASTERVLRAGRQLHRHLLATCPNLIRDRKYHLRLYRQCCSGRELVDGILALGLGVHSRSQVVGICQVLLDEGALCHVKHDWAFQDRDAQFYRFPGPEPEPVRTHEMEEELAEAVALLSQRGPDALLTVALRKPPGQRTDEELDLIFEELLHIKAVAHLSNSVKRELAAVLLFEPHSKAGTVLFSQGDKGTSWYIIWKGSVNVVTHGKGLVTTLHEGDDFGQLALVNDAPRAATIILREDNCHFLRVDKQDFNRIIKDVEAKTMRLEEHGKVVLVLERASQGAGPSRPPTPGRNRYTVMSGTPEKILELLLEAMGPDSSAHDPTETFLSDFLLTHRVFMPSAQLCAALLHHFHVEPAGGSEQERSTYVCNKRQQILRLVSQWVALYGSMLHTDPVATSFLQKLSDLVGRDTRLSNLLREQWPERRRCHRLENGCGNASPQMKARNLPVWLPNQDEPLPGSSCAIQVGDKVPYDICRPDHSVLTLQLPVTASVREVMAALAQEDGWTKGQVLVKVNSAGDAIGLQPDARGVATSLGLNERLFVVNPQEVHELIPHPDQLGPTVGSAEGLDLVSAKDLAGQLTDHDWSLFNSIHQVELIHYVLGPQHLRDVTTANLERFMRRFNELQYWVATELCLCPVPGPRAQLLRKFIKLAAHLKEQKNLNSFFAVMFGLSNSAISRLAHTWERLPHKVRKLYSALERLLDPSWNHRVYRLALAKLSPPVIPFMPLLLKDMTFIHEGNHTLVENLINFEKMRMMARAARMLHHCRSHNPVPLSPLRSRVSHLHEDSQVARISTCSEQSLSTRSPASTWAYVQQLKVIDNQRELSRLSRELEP

The target is the same in assay [6]. Put plainly: Counterscreen qHTS for agonist of cAMP-regulated guanine nucleotide exchange factor 3 (EPAC1) (AID 1645889). Further: % of control where 0% means no effect; nearly all actives have a fitted effect of over 40% in size. The method, boiled down: as §1
For orientation: A counterscreen serves to expose hits that act by an unwanted route or on another target.

Results filed as inconclusive are left out. Unmarked numbers belong to inactive results. Active and inactive are the calls of the source. The call rests on the fitted dose curve; in most records, active means well fitted curve in the direction sought with a large enough effect; inconclusive means small, poorly fitted or top-dose-only effect, or another doubt; inactive means no such curve, though single readings can be large; an effect the other way counts as inactive or inconclusive.

`COc1ccc(NC(=O)CCCSc2nc(-c3ccco3)cc(C(F)(F)F)n2)cc1`: the Potency result in assay [1], in assay [2], in assay [3], in assay [4], in assay [5] and in assay [6] was “inactive” in each case.
Take `CC[C@]12c3[nH]c4cc(-c5ccco5)ccc4c3CCN1C(=O)[C@@H](CC(=O)NCCCOC)C[C@@H]2C(=O)N1CCN(C(=O)C2CC2)CC1`: the Potency result in assay [1], in assay [2] and in assay [4] was “inactive” throughout. The activation in assay [3] is 9.39% [at 17.1 µM, percent relative to cAMP agonist control]; in assay [6], -1.13% [at 30.8 µM]. Also, the activity change, negative = inhibition in assay [5] is -21.4% [at 30.8 µM].
For `O=C(N/N=C/c1ccc(-c2ccc(Cl)c(C(=O)O)c2)o1)c1cc2c(ccc3ccccc32)o1`, in assay [1], the Potency was 12.6 µM (active). Moreover, the Potency entry in assay [2] and in assay [4] was “inactive” each time. Moreover, the activation is 0.332% [at 17.1 µM, percent relative to cAMP agonist control] in assay [3] and 12% [at 30.8 µM] in assay [6]. Also, the activity change, negative = inhibition in assay [5] was -35.1% [at 30.8 µM].
Regarding `O=C(O)CN1C(=O)/C(=C\c2cc(Br)ccc2OCc2ccc(Cl)cc2)SC1=S`, the Potency is 30.1 µM (active) in assay [1] and 47.8 µM (active) in assay [4]. For the same compound, the Potency result in assay [2], in assay [3], in assay [5] and in assay [6] was “inactive” throughout.
Consider `CCOc1cc2c3c(c1)C(C)=CC(C)(C)N3C(=O)C2=O`, for which the Potency result in assay [1], in assay [2] and in assay [4] was “inactive” throughout. The activation in assay [3] was -1.35% [at 17.1 µM, percent relative to cAMP agonist control]; in assay [6] it was 25% [at 30.8 µM]. In addition, the activity change, negative = inhibition in assay [5] was -14.8% [at 30.8 µM].
For the compound `Cc1c(C(=O)N2CCC2)oc2ccc(Br)cc12`, the Potency entry in assay [1], in assay [2], in assay [3], in assay [5] and in assay [6] was “inactive” throughout. The Potency in assay [4] is 33.8 µM (active).
Turning to `Cc1cc(C)cc(OCCSc2nc(-c3ccc(C(C)(C)C)cc3)nc3cc(=O)[nH]n23)c1`, the Potency in assay [1] was 67.5 µM (active). In addition, the Potency result in assay [2], in assay [3], in assay [5] and in assay [6] was “inactive” throughout. Moreover, the outcome in assay [4] was “inactive [at 12.7 µM]”.
Turning to `O=C(c1cc(-c2ccc(Cl)cc2)nc2ccccc12)N1CCC1`, the Potency entry in assay [1], in assay [2], in assay [3], in assay [4], in assay [5] and in assay [6] was “inactive” each time.
With `COc1ccc(NC(=O)N2CCN3CCCCC3C2)cc1OC` (stereo not given), the Potency result in assay [1], in assay [2], in assay [3], in assay [4], in assay [5] and in assay [6] was “inactive” throughout.
With `CSc1ccc(/C=N/NC(=O)CN2CCN(Cc3ccc(Cl)cc3)CC2)cc1`, the Potency entry in assay [1], in assay [2], in assay [3], in assay [4], in assay [5] and in assay [6] was “inactive” throughout.
With `O=C(NC1CCC(O)CC1)c1ccc(S(=O)(=O)NCc2ccco2)cc1` (stereo not given), the Potency result in assay [1], in assay [2], in assay [3], in assay [4], in assay [5] and in assay [6] was “inactive” each time.
`CCOc1cc(/C=C2\SC(=S)N(NS(=O)(=O)c3ccc(C)cc3)C2=O)ccc1O`: the Potency in assay [1] is 19 µM (active). Besides, the Potency entry in assay [2], in assay [3], in assay [4], in assay [5] and in assay [6] was “inactive” throughout.
On to `CCCc1nc2ccc(C(=O)OC)cn2c1Cc1ccccc1`, for which the Potency result in assay [1], in assay [2], in assay [3], in assay [5] and in assay [6] was “inactive” in each case. Moreover, the Potency in assay [4] is 33.8 µM (active).
Regarding `Cc1csc2nc(CNS(=O)(=O)c3ccc4c(c3)CCCC4)cn12`, the Potency entry in assay [1], in assay [2] and in assay [4] was “inactive” each time. In addition, the activation is -3.4% [at 17.1 µM, percent relative to cAMP agonist control] in assay [3] and -8.72% [at 30.8 µM] in assay [6]. Moreover, the activity change, negative = inhibition in assay [5] is -30.8% [at 30.8 µM].
On to `CSc1ccccc1NC(=O)CN(c1ccccc1)S(=O)(=O)N(C)C`, for which the Potency entry in assay [1], in assay [2], in assay [3], in assay [4], in assay [5] and in assay [6] was “inactive” in each case.
Take `Cc1ccc(NC(=O)CN2C(=O)C(c3ccc(C(C)(C)C)cc3)=NC2(C)C)cc1`: the Potency result in assay [1], in assay [2], in assay [3], in assay [4], in assay [5] and in assay [6] was “inactive” throughout.
Consider `C/C(CC(=O)Nc1ccc(Cl)c(C(F)(F)F)c1)=N\NC(=O)c1cnccn1`, for which the Potency result in assay [1], in assay [2], in assay [3], in assay [4], in assay [5] and in assay [6] was “inactive” each time.
Consider `COCCn1c(-c2ccc(Br)cc2)csc1=Nc1cccnc1`, for which the Potency result in assay [1], in assay [2], in assay [3], in assay [4], in assay [5] and in assay [6] was “inactive” each time.
Turning to `Cc1cc(-c2ccc(F)cc2)n2ncc(-c3ccccc3)c2n1`, the Potency result in assay [1], in assay [2], in assay [3], in assay [4], in assay [5] and in assay [6] was “inactive” each time.
Take `Cc1ccc(S(=O)(=O)Nc2cc(C(=O)NCCN3CCCC3)ccc2N2CCCCC2)cc1`: the Potency entry in assay [1], in assay [2], in assay [3], in assay [4], in assay [5] and in assay [6] was “inactive” throughout.
